# In PubChem BioAssay AID1159580 (chemical genetic matrix, 2015):
# The campaign covered roughly 5,500 compounds. About 2,000 (36%) were called active. About 18% were inconclusive and are not listed. The list shows a part of the results. Values without a mark were called inactive. No stated cut-off is given here; in the data, active means normalized growth mostly below about 0.91 (no sharp cut-off); inconclusive means no clear call, values can overlap the other calls; inactive means mostly above about 0.92.
# Experiment: chemical genetic growth profiling, strain panel (AID 1159580);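 further: tested at 20 µM; growth read once vehicle control cultures reached saturation at 30 °C; 1 = growth at the plate median or of vehicle wells; lower values mean less growth of the strain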
# Details: S. cerevisiae deletion strains, growth OD
# [1] = locus YAR019C, strain CDC15, hits give low values
# [2] = locus YBL105C, strain PKC1, hits give low values
# [3] = locus YBR135W, strain CKS1, hits give low values
# [4] = locus YBR136W, strain MEC1, hits give low values
# [5] = locus YDL017W, strain CDC7, hits give low values
# [6] = locus YDL101C, strain DUN1, hits give low values
# [7] = locus YDL214C, strain PRR2, hits give low values
# [8] = locus YDR052C, strain DBF4, hits give low values
# [9] = locus YDR054C, strain cdc34, hits give low values
# [10] = locus YDR226W, strain ADK1, hits give low values
# [11] = locus YDR477W, strain SNF1, hits give low values
# [12] = locus YER123W, strain YCK3, hits give low values
# [13] = locus YER133W, strain GLC7, hits give low values
# [14] = locus YFL029C, strain CAK1, hits give low values
# [15] = locus YFR003C, strain YPI1, hits give low values
# [16] = locus YFR019W, strain FAB1, hits give low values
# [17] = locus YFR028C, strain CDC14, hits give low values
# [18] = locus YGR040W, strain KSS1, hits give low values
# [19] = locus YGR052W, strain FMP48, hits give low values
# [20] = locus YGR092W, strain DBF2, hits give low values
# [21] = locus YHR030C, strain SLT2, hits give low values
# [22] = locus YHR079C, strain IRE1, hits give low values
# [23] = locus YHR082C, strain KSP1, hits give low values
# [24] = locus YHR205W, strain SCH9, hits give low values
# [25] = locus YIL147C, strain SLN1, hits give low values
# [26] = locus YJL095W, strain BCK1, hits give low values
# [27] = locus YJL157C, strain FAR1, hits give low values
# [28] = locus YJR066W, strain TOR1 (second series), hits give low values
# [29] = locus YJR066W, strain TOR1, hits give low values
# [30] = locus YKL048C, strain ELM1, hits give low values
# [31] = locus YKL067W, strain YNK1, hits give low values
# [32] = locus YKL101W, strain HSL1, hits give low values
# [33] = locus YKL193C, strain SDS22, hits give low values
# [34] = locus YKL203C, strain TOR2, hits give low values
# [35] = locus YLR113W, strain HOG1, hits give low values
# [36] = locus YLR133W, strain CKI1, hits give low values
# [37] = locus YLR403W, strain SFP1, hits give low values
# [38] = locus YML070W, strain DAK1, hits give low values
# [39] = locus YMR001C, strain CDC5, hits give low values
# [40] = locus YMR205C, strain PFK2 (second series), hits give low values
# [41] = locus YMR277W, strain FCP1, hits give low values
# [42] = locus YNL006W, strain LST8, hits give low values
# [43] = locus YNL020C, strain ARK1, hits give low values
# [44] = locus YNL183C, strain NPR1, hits give low values
# [45] = locus YNL222W, strain SSU72, hits give low values
# [46] = locus YNL307C, strain MCK1 (second series), hits give low values
# [47] = locus YOL078W, strain AVO1, hits give low values
# [48] = locus YOL136C, strain PFK27, hits give low values
# [49] = locus YOR061W, strain CKA2, hits give low values
# [50] = locus YOR119C, strain RIO1, hits give low values
# [51] = locus YOR231W, strain MKK1, hits give low values
# [52] = locus YOR329C, strain SCD5, hits give low values
# [53] = locus YPL031C, strain PHO85, hits give low values
# [54] = locus YPL153C, strain RAD53, hits give low values
# [55] = locus YPL204W, strain HRR25, hits give low values
# [56] = locus YPL209C, strain IPL1, hits give low values
# [57] = locus YPL256C, strain CLN2, hits give low values
# [58] = locus YPR025C, strain CCL1, hits give low values
# [59] = locus YPR106W, strain ISR1, hits give low values
# [60] = strain NNK1, hits give low values
# [61] = strain TSCII, hits give low values
smiles,measurement,setting,value
COC(=O)/C=C1/OC(c2ccc(OC)cc2)=CC1=O,normalized growth,[1],0.283 (active)
same,normalized growth,[2],0.594 (active)
same,normalized growth,[3],0.428 (active)
same,normalized growth,[4],0.671 (active)
same,normalized growth,[5],0.968
same,normalized growth,[6],0.447 (active)
same,normalized growth,[7],0.105 (active)
same,normalized growth,[8],0.981
same,normalized growth,[9],0.464 (active)
same,normalized growth,[10],0.923
same,normalized growth,[11],0.101 (active)
same,normalized growth,[12],0.102 (active)
same,normalized growth,[13],0.0947 (active)
same,normalized growth,[14],0.177 (active)
same,normalized growth,[15],0.98
same,normalized growth,[16],0.099 (active)
same,normalized growth,[17],0.433 (active)
same,normalized growth,[18],0.108 (active)
same,normalized growth,[19],0.125 (active)
same,normalized growth,[20],0.154 (active)
same,normalized growth,[21],0.14 (active)
same,normalized growth,[22],0.29 (active)
same,normalized growth,[23],0.143 (active)
same,normalized growth,[24],0.0277 (active)
same,normalized growth,[25],0.978
same,normalized growth,[26],0.124 (active)
same,normalized growth,[27],0.121 (active)
same,normalized growth,[28],0.102 (active)
same,normalized growth,[29],0.15 (active)
same,normalized growth,[30],0.402 (active)
same,normalized growth,[31],0.0947 (active)
same,normalized growth,[32],0.156 (active)
same,normalized growth,[33],0.221 (active)
same,normalized growth,[34],0.103 (active)
same,normalized growth,[35],0.163 (active)
same,normalized growth,[36],0.129 (active)
same,normalized growth,[37],0.16 (active)
same,normalized growth,[38],0.0894 (active)
same,normalized growth,[39],0.273 (active)
same,normalized growth,[40],0.152 (active)
same,normalized growth,[41],0.274 (active)
same,normalized growth,[42],0.989
same,normalized growth,[43],0.315 (active)
same,normalized growth,[44],0.115 (active)
same,normalized growth,[45],0.499 (active)
same,normalized growth,[46],0.123 (active)
same,normalized growth,[47],0.316 (active)
same,normalized growth,[48],0.102 (active)
same,normalized growth,[49],0.308 (active)
same,normalized growth,[50],0.108 (active)
same,normalized growth,[51],0.23 (active)
same,normalized growth,[52],0.988
same,normalized growth,[53],0.103 (active)
same,normalized growth,[54],0.221 (active)
same,normalized growth,[55],0.282 (active)
same,normalized growth,[56],0.5 (active)
same,normalized growth,[57],0.154 (active)
same,normalized growth,[58],0.576 (active)
same,normalized growth,[59],0.507 (active)
same,normalized growth,[60],0.11 (active)
same,normalized growth,[61],0.265 (active)
CO/N=C1/CC(C)(C)Cc2c(-c3ccn(C(=O)Nc4cccc(Cl)c4)n3)sc(SC)c21,normalized growth,[1],0.981
same,normalized growth,[2],0.965
same,normalized growth,[3],0.968
same,normalized growth,[4],0.969
same,normalized growth,"locus YBR160W, strain CDC28, hits give low values",0.964
same,normalized growth,[5],0.967
same,normalized growth,"locus YDL028C, strain MPS1, hits give low values",0.963
same,normalized growth,[6],0.975
same,normalized growth,"locus YDL108W, strain KIN28, hits give low values",0.959
same,normalized growth,"locus YDL132W, strain cdc53, hits give low values",0.967
same,normalized growth,[7],0.983
same,normalized growth,[8],0.973
same,normalized growth,[9],0.971
same,normalized growth,[10],0.974
same,normalized growth,[11],0.996
same,normalized growth,[12],0.993
same,normalized growth,[13],1
same,normalized growth,"locus YFL009W, strain cdc4, hits give low values",0.963
same,normalized growth,[14],0.978
same,normalized growth,[15],0.96
same,normalized growth,[16],1
same,normalized growth,[17],0.969
same,normalized growth,[18],1
same,normalized growth,[19],1.02
same,normalized growth,[20],1
same,normalized growth,[21],1.16 [resistant] (active)
same,normalized growth,[22],1.13
same,normalized growth,[23],1.1
same,normalized growth,[24],0.989
same,normalized growth,[25],0.972
same,normalized growth,[26],1.02
same,normalized growth,"locus YJL128C, strain PBS2, hits give low values",0.952
same,normalized growth,[27],0.996
same,normalized growth,"locus YJR016C, strain ILV3, hits give low values",0.97
same,normalized growth,[28],1.06
same,normalized growth,[29],1.1
same,normalized growth,[30],0.993
same,normalized growth,[31],0.98
same,normalized growth,[32],0.988
same,normalized growth,[33],0.968
same,normalized growth,[34],1.06
same,normalized growth,[35],0.968
same,normalized growth,[36],0.98
same,normalized growth,[37],1.02
same,normalized growth,[38],0.984
same,normalized growth,[39],0.977
same,normalized growth,[40],0.978
same,normalized growth,[41],0.97
same,normalized growth,[42],0.981
same,normalized growth,[43],0.983
same,normalized growth,"locus YNL161W, strain CBK1, hits give low values",0.977
same,normalized growth,[44],1.03
same,normalized growth,"locus YNL207W, strain RIO2, hits give low values",0.971
same,normalized growth,[45],0.969
same,normalized growth,[46],0.992
same,normalized growth,[47],0.966
same,normalized growth,[48],0.993
same,normalized growth,[49],0.98
same,normalized growth,[50],1.05
same,normalized growth,[51],0.984
same,normalized growth,[52],0.971
same,normalized growth,[53],1.02
same,normalized growth,[54],1.04
same,normalized growth,[55],1.02
same,normalized growth,[56],0.969
same,normalized growth,[57],1.13
same,normalized growth,[58],0.963
same,normalized growth,[59],0.975
same,normalized growth,"locus YPR111W, strain DBF20, hits give low values",0.962
same,normalized growth,[60],0.989
same,normalized growth,[61],0.977
